# Data reported in publication PMC4336329 (PLoS ONE, 2015).
# Among all 310,000 compounds or so, about 14,000 (4.5%) showed an effect of 50% or more. The effect is printed as a negative number. The entries come from a sample that favours strong results as a whole.
# Target: human ether-à-go-go-related gene (hERG) potassium channel (human, UniProt Q12809)
# Test: primary screen, population patch clamp on CHO cells stably expressing hERG; higher = less effect of the substance
# 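Note: peak tail current of the secondary pulse compared with the same well before compound.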
# Chain of human ether-à-go-go-related gene (hERG) potassium channel (Q12809 whole entry, looked up): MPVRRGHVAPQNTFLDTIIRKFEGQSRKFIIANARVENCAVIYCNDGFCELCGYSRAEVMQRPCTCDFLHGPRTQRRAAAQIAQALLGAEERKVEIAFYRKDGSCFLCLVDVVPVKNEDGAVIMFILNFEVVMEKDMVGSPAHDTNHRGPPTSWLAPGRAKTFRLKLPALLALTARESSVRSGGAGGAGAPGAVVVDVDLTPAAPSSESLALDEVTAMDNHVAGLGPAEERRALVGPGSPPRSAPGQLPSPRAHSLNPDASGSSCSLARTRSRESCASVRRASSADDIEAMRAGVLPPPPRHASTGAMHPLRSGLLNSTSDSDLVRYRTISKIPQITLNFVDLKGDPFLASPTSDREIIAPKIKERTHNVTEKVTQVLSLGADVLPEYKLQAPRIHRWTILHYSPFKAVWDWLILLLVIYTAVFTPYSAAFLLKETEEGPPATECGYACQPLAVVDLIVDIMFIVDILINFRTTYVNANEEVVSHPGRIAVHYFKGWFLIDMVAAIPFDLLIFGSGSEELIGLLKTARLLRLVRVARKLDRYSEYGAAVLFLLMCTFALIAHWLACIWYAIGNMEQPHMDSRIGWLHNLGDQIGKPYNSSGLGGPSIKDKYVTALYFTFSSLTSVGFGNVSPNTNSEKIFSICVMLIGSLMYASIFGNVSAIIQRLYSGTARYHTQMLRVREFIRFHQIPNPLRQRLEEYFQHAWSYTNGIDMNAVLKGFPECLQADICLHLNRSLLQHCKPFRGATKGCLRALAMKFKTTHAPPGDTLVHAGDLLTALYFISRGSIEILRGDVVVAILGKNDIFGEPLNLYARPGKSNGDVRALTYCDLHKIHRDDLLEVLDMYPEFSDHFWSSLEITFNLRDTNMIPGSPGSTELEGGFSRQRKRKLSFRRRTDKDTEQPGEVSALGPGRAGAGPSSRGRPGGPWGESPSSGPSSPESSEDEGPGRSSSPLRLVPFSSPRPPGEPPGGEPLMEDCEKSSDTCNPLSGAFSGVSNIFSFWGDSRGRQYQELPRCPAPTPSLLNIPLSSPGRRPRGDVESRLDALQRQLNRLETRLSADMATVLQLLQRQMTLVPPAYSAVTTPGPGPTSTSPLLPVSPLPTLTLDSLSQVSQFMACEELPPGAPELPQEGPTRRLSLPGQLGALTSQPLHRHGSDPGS
row,SMILES,"hERG current change (%, negative = inhibition) at 10uM [%]"
1,O=C(O)c1ccccc1C(=O)NCCCCCCNC(=O)c1ccccc1C(=O)O,7.63
2,Cn1c(SCc2nc3ccccc3c(=O)[nH]2)nc2ccccc21,0.933
3,Cc1cc(C)n2ncc(-c3cccc(Br)c3)c2n1,5.79
4,CCOC(=O)c1sc(NC(=O)CSc2nc(C)cc(C(F)(F)F)n2)c(C#N)c1C,4.26
5,Cc1ccccc1C(=O)NCCNC(=O)c1ccccn1,6.75
6,CC(=O)c1ccc(NC(=O)Cn2cnc(S(=O)(=O)N3CCC(C)CC3)c2)cc1,21.4
7,O=C(NC1CC2CCCC(C1)N2Cc1ccccc1)c1cccc(F)c1 (stereo not drawn),-56.8
8,OCCC1CN(Cc2cnc(N3CCCC3)s2)CCN1Cc1ccccc1 (stereo not drawn),-0.21
9,Cc1ccc(N2CC(NS(=O)(=O)c3cc(F)ccc3F)CC2=O)cc1C (stereo not drawn),-6.74
10,Cc1cc(-c2ccc(C)c(S(=O)(=O)NCCCN(Cc3ccccc3)C(C)C)c2)on1,-36.9
11,CCN(CC(=O)Nc1ccc(OC)cc1)CC(=O)Nc1ccc(Br)cc1F,-67.4
12,COc1ccccc1C(=O)NC(=O)COC(=O)c1oc2ccccc2c1C,1.8
13,CCC(=NCCc1c(C)[nH]c2ccccc12)C1=C(O)CC(c2ccccc2)CC1=O (stereo not drawn),6.02
14,CCN(CC)CCn1c2c(c(SCC(=O)Nc3cccc4ccccc34)nc1=O)CCCC2,-63.8
15,Cc1cccc2c(C(=O)Nn3cnnc3)cc(-c3ccccc3Cl)nc12,25.8
16,CCNc1nc(NCC)n2c(SCc3ccc(F)cc3)nnc2n1,-20.1
17,C[N+]12CCC(CC1)C(C(O)(c1cccc(Cl)c1)c1cccc(Cl)c1)C2.[I-] (stereo not drawn),13.6
18,Cc1ccc(-c2c[n+](CC(=O)Nc3nc(-c4ccccc4)cs3)c3n2CCC3)cc1.[Cl-],-54.9
19,CCOc1cc(CNCCc2ccc(S(N)(=O)=O)cc2)ccc1OCC(=O)NC1CCCCC1.Cl,-36.3
20,CS(=O)(=O)c1ccc(N2CCOCC2)c(S(C)(=O)=O)c1,-5.39
21,Cc1cccc(NC(=S)NC(C)C(c2cccs2)N2CCN(C)CC2)c1C (stereo not drawn),-60.5
22,O=C(Cn1ncc2c(=O)oc3ccccc3c21)NCCc1ccsc1,-54.2

row,SMILES,"hERG current change (%, negative = inhibition) at 10uM [%]"
1,COc1cc(CN2CCN(c3cccc(C)c3C)CC2)cc(OC)c1O,-45.4
2,O=C1NC(=O)C(=Cc2ccc(N3CCN(C(=O)c4ccccc4)CC3)c([N+](=O)[O-])c2)C(=O)N1,-67.1
3,CSc1ccc(C(=S)N2CCN(Cc3ccccc3)CC2)cc1,-50.4
4,Cc1ccc(S(=O)(=O)NC2CCCC2)cc1C,-9.68
5,COc1ccc(-c2noc(CCC(=O)NCCCN3CCC(Cc4ccccc4)CC3)n2)cc1,-80.7
6,O=C(Cn1nc(-c2ccc(F)cc2)ccc1=O)Nc1ccc2c(c1)OCCO2,-0.525
7,Cc1ccc(SCC(=O)OC(C)C(=O)NCc2ccccc2)cc1 (stereo not drawn),-1.8
8,Cc1ccsc1C(=O)NC1CCCN(Cc2ccc(Cl)cc2)C1 (stereo not drawn),-56.2
9,Cc1cc(Cl)ccc1OCC(=O)NNC(=O)c1cnccn1,11.6
10,COc1ccccc1N(C)S(=O)(=O)c1ccc(C(=O)NCc2ccc3c(c2)OCO3)cc1,4.2
11,COc1ccc(CN2CCN(Cc3ccccc3F)CC2)cc1OC.O=C(O)C(=O)O,-22.6
12,COc1ccc(N2CCN(CC(=O)NC(C)c3ccccc3)CC2)cc1 (stereo not drawn),20.6
13,C/C(=N\NC(=S)NCc1ccccc1)c1ccc(Br)cc1,22.8
14,Cn1c(=O)c(=O)n(C)c2cc(S(=O)(=O)CCC(=O)Nc3ccc(F)cc3)ccc21,-2.6
15,Cc1ccc(C(=O)NNC(=O)COc2ccc(Cl)cc2C)o1,-57.6
16,CCN(CC(=O)NCc1cccs1)C(=O)CCC(=O)c1ccc(F)cc1,-49.7
17,COc1ccc(-n2c(CN3CCOCC3)nc3ccc([N+](=O)[O-])cc3c2=O)c(OC)c1,-3.17
18,CCN(CC)CCC(c1cc(OC)c(OC)c(OC)c1)c1c(OC)cc(OC)c2c(-c3ccccc3)cc(=O)oc12 (stereo not drawn),-16.8
19,CC(=O)N1CCN(c2ccc(NC(=O)c3cccc(OCc4ccccc4)c3)cc2)CC1,7.06
20,O=C(NNC(=O)C12CC3CC(CC(Cl)(C3)C1)C2)c1csc(N2CCOCC2)n1,-1.63
21,COc1cc2c(c(OC)c1OC)-c1c(cc(OC)c(OC)c1OC)C[C@H](C)[C@H](C)C2,-71.9
22,COC(=O)[C@]1(C)CCC[C@@]2(C)C3CC[C@@]4(C)C[C@]3(CCC21)CC(=O)N4Cc1ccc(OC)cc1 (stereo partly drawn),7.82

row,SMILES,"hERG current change (%, negative = inhibition) at 10uM [%]"
1,COc1nnc(-c2ccc(N3CCOCC3)c(NC(=O)C3CCCCC3)c2)c2ccccc12,-37.3
2,CCOC(=O)c1c(CN2CCOCC2)n(-c2ccccc2)c2cc(Br)c(O)cc12.Cl,-7.35
3,CC(C)Oc1ccc(C2CC(=O)N(c3ccccc3)C2=O)cc1 (stereo not drawn),6.47
4,CC(C)(C)c1ccc(C(=O)NCC2CCCN2S(=O)(=O)c2ccccc2)cc1 (stereo not drawn),-6.28
5,O=c1cc(N2CCN(Cc3ccccc3)CC2)c(-c2ccccc2)n[nH]1,-1.87
6,O=C(CSc1nc2ccccc2c(=O)[nH]1)N1CCN(c2ccccc2F)CC1,9.44
7,CCOc1cc(-c2cc(N)n[nH]2)cc(OCC)c1OCC,14.6
8,O=C1CC(N2CCOCC2)C(=O)N1CCc1ccccc1 (stereo not drawn),6.86
9,CC(=O)c1sc(N2CCOCC2)nc1-c1ccccc1,-6.27
10,Nn1c(SCc2cccc(Cl)c2)nnc1-c1ccncc1,-2.64
11,CC(C)(C)c1ccc(COC(=O)CNC(=O)CNC(=O)Cc2ccccc2)cc1,-6.93
12,COc1cccc(CC(=O)OC(C)C(=O)NCc2ccc3c(c2)OCO3)c1 (stereo not drawn),-3.97
13,O=C(c1ccco1)N1CCN(C(=O)c2cc(Cl)nc3ccccc23)CC1,-35.2
14,Cc1ccc(NC(=O)CSc2nnc(-c3cccnc3)o2)c(C)c1,3.3
15,OC(CNCCNc1ncccc1C(F)(F)F)Cn1ccc2ccccc21 (stereo not drawn),-45.3
16,CCC(C(=O)NC1CCCC1)N(C(=O)c1snc(C(N)=O)c1N)c1ccc(OC)c(OC)c1 (stereo not drawn),15.5
17,CCCN(C#N)c1nc(NCC)nc(NC(C)C)n1,-10.2
18,CCOC(=O)C1CCCN(c2c(NCCN3CCCCC3C)c(=O)c2=O)C1 (stereo not drawn),5.47
19,O=C(CN1C(=O)NC(c2ccccc2)(c2ccccc2)C1=O)N1CCN(c2ccccc2F)CC1,-17.4
20,COCCNC(=S)Nc1cc(OC)c(NC(=O)c2ccco2)cc1OC,-3.62
21,COc1ccc(C2(O)CCN(CC(=O)Nc3nc(-c4ccccc4)cs3)CC2)cc1,-10.1
22,Cc1noc2ncnc(Sc3ccc(Br)cc3)c12,-50.8

row,SMILES,"hERG current change (%, negative = inhibition) at 10uM [%]"
1,c1nc(NCC2(N3CCOCC3)CCCCC2)c2ccsc2n1,-73.3
2,Cc1cccc(C)c1OCC(O)CNS(=O)(=O)c1ccccc1C(=O)N1CCCCC1 (stereo not drawn),-10.9
3,Cc1cc(NC(=O)CSc2nnc(-c3ccncc3)n2Cc2ccccc2)n(-c2ccccc2)n1,-58.8
4,CCc1ccccc1NC(=S)NC1CC2CCCC(C1)N2Cc1cccs1 (stereo not drawn),-4.03
5,Cn1c(=O)[nH]c(=O)c2c1nc(Br)n2CC(O)COc1ccccc1 (stereo not drawn),-0.394
6,Cc1ccc(S(=O)(=O)NC(C(=O)Oc2cc3oc(=O)cc(C)c3cc2Cl)C(C)C)cc1 (stereo not drawn),-34.3
7,O=C(COC(=O)CN1C(=O)C2CCCCC2C1=O)Nc1cc(S(=O)(=O)N2CCOCC2)ccc1Cl (stereo not drawn),-12.6
8,CCOc1ccc(C(=O)CCC(=O)N(CC)CC(=O)NCc2ccc(Cl)cc2)cc1,-70.3
9,C/C(=N\OCC(=O)O)c1ccc(Cl)cc1,13.5
10,Cc1oc(-c2ccc(Cl)cc2)nc1CN1CCCC(C(=O)NCCCN2CCOCC2)C1 (stereo not drawn),-19.4
11,O=C(c1ccc(C(=O)N2CCCc3ccccc32)nc1)N1CCCc2ccccc21,-9.08
12,O=C(c1ccc(Cl)cc1)N(Cc1cccs1)C1CCS(=O)(=O)C1 (stereo not drawn),-24.4
13,COc1cccc(N2CCN(S(=O)(=O)c3ccc(-n4cnnn4)cc3)CC2)c1,16.6
14,COc1ccc(NC(=O)C/C(C)=N/NC(=O)CCc2ccccc2)c(OC)c1,4.6
15,Cc1cc(COC(=O)C2N3C(=O)[C@@H](NC(=O)COc4ccccc4)[C@H]3SC2(C)C)on1 (stereo partly drawn),-56.2
16,Cc1ccc(S(=O)(=O)N(C)C)cc1NC(=O)C(C)N(C)CCOc1ccc(Cl)cc1 (stereo not drawn),-26.7
17,O=c1cc(CO)oc(C(Nc2ccccn2)c2ccccc2F)c1O (stereo not drawn),17.5
18,COc1ccc(S(=O)(=O)N2CCOCC2)cc1NC(=O)CC1CCCC1,-6.2
19,O=C(O)[C@@H](O)c1ccccc1,6.63
20,CC(=O)c1ccc(N2CCN(S(=O)(=O)c3ccc4ccccc4c3)CC2)cc1,3.28
21,Cc1ccc(-n2c(C)nc3ccsc3c2=O)cc1,1.42
